From PubChem BioAssay AID588795 (National Center for Advancing Translational Sciences (NCATS), 2011)
Where “and” joins values, the source holds several entries; their conditions need not be identical. Equal entries are not always repeated. Out of some 390,000 compounds screened, about 1,400 (0.36%) were called active. Inconclusive results (about 2%) are left out. The sample holds actives, similar compounds and a random draw of the others, so the mix is not that of the screen. Calls come from the whole dose curve; as a rule, active = well fitted inhibition curve with a large enough effect; inconclusive = small, poorly fitted or top-dose-only effect; inactive = no such curve, though single readings can be large or run the other way. Some compounds were tested as several samples or in several runs, with calls that do not always agree.

Each compound was assayed against Flap endonuclease 1 (Homo sapiens) (UniProt P39748) (assay: qHTS Assay for the Inhibitors of Human Flap endonuclease 1 (FEN1).). Conditions: Recombinant FEN1 flap cleavage, fluorescence, 15 min; series mostly up to 114 µM; activity change, negative = inhibition: at the top concentration.
From the text: The major human flap endonuclease FEN1 is an efficient structure-specific enzyme that recognizes and cleaves a 5'-unannealed DNA flap. It belongs to the RAD2 family nucleases, which are involved in DNA metabolism and are highly conserved in prokaryotes and eukaryotes. FEN1 is a key enzyme in DNA replication, repair and maintenance of genomic stability. 5'-flap removal by FEN1 is critical for Okazaki fragment processing during lagging strand DNA synthesis, long-patch base excision repair (LP BER), and regulating or facilitating recombination events. […] Deletion of the yeast FEN1 gene, i.e. rad27, results in an increased frequency of short DNA (3-32 bp) repeats, micro- and mini-satellite formation, trinucleotide repeat expansion, spontaneous recombination events, and a severe growth defect in association with cell cycle arrest in late S/G2 phase. […] Cells from fen1-/- blastocysts show increased apoptotic cell death after ionizing radiation treatment, and chicken cells lacking the fen1 gene are hypersensitive to DNA alkylating agents, e.g. methylmethane sulfonate (MMS) and N-methyl-N'-nitro-N-nitrosoguanidine (MNNG), as well as hydrogen peroxide.
NIH Chemical Genomics Center [NCGC]
NIH Molecular Libraries Probe Centers Network [MLPCN]
Assay Submitter (PI): David Wilson, National Institute of Aging
Three uL of reagents (buffer in column 3 and 4 as negative control and 10 nM FEN1 in columns 1, 2, and 5-48) were dispensed into 1,536-well black solid-bottomed plate. Compounds (23 nL) were transferred via Kalypsys pin tool equipped with 1536-pin array (10 nL slotted pins, V&P Scientific, San Diego, CA). The plates were then incubated for 15 min at room temperature, and 1 uL substrate (50 nM final concentration) were added to start the reaction read twice at 0 min read and 15 min on ViewLux reader. Throughout the screen, reagent bottle and all liquid lines were chilled and made light-tight to minimize reagent degradation. All screening operations were performed on a fully integrated robotic system (Kalypsys, San Diego, CA) containing one RX-130 and two RX-90 anthropomorphic robotic arms (Staubli, Duncan, SC). Library plates were screened starting from the lowest and proceeding to the highest concentration, and a "double-dipping" step of the highest concentration was required to access higher concentrations of compounds. Vehicle-only plates, with DMSO being pin-transferred to the entire column 5-48 compound area, were inserted uniformly at the beginning and the end of each library in order to monitor for and record any shifts in the background, which can be affected by reagent dispensers or loss in enzyme activity overtime. Screening data was corrected, normalized, and concentration-effect relationships were derived by using publicly-available curve fitting algorithms developed in-house (http://ncgc.nih.gov/pub/openhts). A four parameter Hill equation was fitted to the concentration-response data by minimizing the residual error between the modeled and observed responses.
% is set by controls: 0 for no effect and ±100 for the full control effect; potency is the fitted concentration of half-maximal effect.
Note: nearly all actives have a fitted effect of over 65% in size.

Chain of Flap endonuclease 1 (Homo sapiens) (P39748 whole entry, looked up, the tested form may be a part): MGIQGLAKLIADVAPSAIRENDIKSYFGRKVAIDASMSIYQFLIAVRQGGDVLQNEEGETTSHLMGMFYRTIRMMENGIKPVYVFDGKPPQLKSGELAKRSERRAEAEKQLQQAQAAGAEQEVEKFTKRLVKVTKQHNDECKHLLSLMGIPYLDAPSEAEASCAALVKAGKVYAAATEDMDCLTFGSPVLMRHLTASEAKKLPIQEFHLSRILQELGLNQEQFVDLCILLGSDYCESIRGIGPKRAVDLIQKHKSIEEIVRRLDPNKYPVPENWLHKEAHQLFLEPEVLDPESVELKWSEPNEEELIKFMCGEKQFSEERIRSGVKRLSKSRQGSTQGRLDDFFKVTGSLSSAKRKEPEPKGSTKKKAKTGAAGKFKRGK

Activity change, negative = inhibition, inactive:
O=C1NC(c2ccc(-c3ccccc3[N+](=O)[O-])o2)C(C(=O)c2ccc(Cl)cc2)C(O)(C(F)(F)F)N1 (stereo not drawn) -22.5%, Oc1ccc(Br)cc1C1C=C(c2ccc3c(c2)OCO3)NC(c2ccc(Cl)cc2)N1 (stereo not drawn) -18%, O=C(NCCSc1ccccc1)c1ccco1 -3.87%, OCC(O)C(O)C(O)C(O)C=Nc1ccc(/C=C/c2ccnc3ccccc23)cc1 (stereo not drawn) 5.86%, CCOc1ccc(NC(=O)c2ncoc2-c2ccco2)cc1 -10.3%, O=C1CC(c2ccccc2)CC2=C1C(c1ccco1)n1nc(C(F)(F)F)nc1N2 (stereo not drawn) -5.72%, CO[C@H]1O[C@@H]2O[C@@]3(C)CC[C@@H]4[C@@H](C)CC[C@@H]([C@H]1C)[C@@]24OO3 12.3%, C[C@]12CC[C@H](O)CC1=CCC1C2CC[C@@]2(C)C1CC[C@@H]2NC(=O)CCC(=O)O (stereo partly drawn) 2.34%, CCC1(C)Cc2c(sc3[nH]c(=S)n(Cc4ccccc4)c(=O)c23)CO1 (stereo not drawn) -2.77%, C=CCNC(=O)c1ccc2nc(-c3ccco3)c(-c3ccco3)nc2c1 -23.2%, CC1(C)Cc2ccccc2-c2c[nH]c(=O)n21 1.92%, O=C(COC(=O)c1ccc(O)cc1O)NC(=O)c1ccccc1 -0.462%, SCc1nc2ccc(Cl)cc2[nH]1 3.96%, COc1ccccc1NC(=O)Nc1nnc(Cc2ccc(F)cc2)s1 26.2%, c1ccc(Cn2nnc3c(N4CCCCC4)ncnc32)cc1 14.5%, Cc1ccc(/C=C(\C#N)C(=O)Nc2cc(C)ccc2C)cc1 16.1%, CN(C)c1ccc(/C=N\Nc2ccc([N+](=O)[O-])cc2[N+](=O)[O-])cc1Cl 2.15%, Nc1nc(N)c(N=O)c(N)n1 -13.9%, CCCCOc1ccc(C(=O)NO)cc1 0.524%, CC1(C)CC(=O)c2cc(C(=O)NCc3ccccc3)c(=O)[nH]c2C1 11.9%, CN(N=O)c1ccc(C=C2c3ccccc3-c3ccccc32)cc1 -19.3%, O=C1CCC[C@@H]2C[C@@]3(C[C@@H]4CCN1[C@H]24)Nc1ccccc1NC3=NCc1ccccc1 -1.02%, COc1ccc(CCNc2ncnc3c2cnn3-c2ccc(C)cc2)cc1 -15.5%, CC(=O)c1ccc[n+](C(C)CCC(C)[n+]2cccc(C(C)=O)c2)c1 (stereo not drawn) -9.54%, CC1CC(C)CN(c2oc(-c3ccc(OCc4ccc(Cl)cc4)cc3)nc2C#N)C1 (stereo not drawn) 13.6%, C[C@@H]1CC[C@@]2(OC1)O[C@H]1C[C@H]3[C@@H]4CC=C5C[C@@H](O)[C@H](O)C[C@]5(C)C4CC[C@]3(C)[C@H]1[C@@H]2C (stereo partly drawn) 13.5%, O=C(NNC(=O)c1ccccc1O)c1ccccc1O -1.19%, CC(C)(C)n1ncc2c(=O)n(Cc3c(Cl)cccc3Br)cnc21 -20%, CCCCCCC1(C)NC(c2ccc3c(c2)OCO3)=CC(c2ccccc2O)N1 (stereo not drawn) -17.3%, N#CCC(=O)N/N=C/c1cn(Cc2ccc3ccccc3c2)c2ccccc12 3.82%, O=C(C[n+]1ccncc1)c1ccc2c(c1)CCCC2 13.6%, CCOc1cccc(/C=N/N2C(=O)CSC2=S)c1O 1.58%, CC(C)(C)C1CCC(NC(=O)c2cnn3c2NC(=C2CC2)C=C3C(F)F)CC1 (stereo not drawn) -7.54%, CC1(C)C=Cc2c(ccc(C(=O)/C=C/c3ccccc3)c2O)O1 -7.78%, CO/N=C/c1ccc(N2CCN(C(=O)c3cccc(Cl)c3)CC2)c([N+](=O)[O-])c1 -3.16%, CCC(C)N(c1ccc(/C=C/c2ccnc3ccccc23)cc1)C(C)CC (stereo not drawn) -22.3%, COc1ccc(OC)c(NC(=O)Cc2cccs2)c1 -1.63%, CCOc1n[nH]c(-c2ccccc2)n1 -2.51%, Cc1ccc(-c2cc(N)n(Cc3cccc(Cl)c3)n2)cc1 -16.4%, CCOC(=O)c1[nH]c2ccc(OC)cc2c1NC(=O)N1CCOCC1 -2.89%, COc1ccc(-c2c(C)c3ccc(O)c(CN4CCN(C)CC4)c3oc2=O)cc1OC -15.2%, CCc1cnc2c(c1SCC(=O)c1ccccc1)c(=O)n(C)c(=O)n2C 7.78%, CN(C)Cc1cn(-c2ccccc2)nc1-c1ccccc1 -15.4%, Cc1ccc2ccc3c(c2n1)NS(=O)(=O)c1ccccc1-3 13.3%, COc1ccccc1Nc1cc(C(=O)NCCCN(C)C2CCCCC2)c2ccccc2n1 3.77%, CN(C)CCCn1c(-c2ccc(Cl)cc2)csc1=Nc1ccccc1 -14.2%, Brc1nc2ncnc(NCc3ccco3)c2[nH]1 -16.5%, CCc1ccc(OCCCn2c(CCCNC(=O)C3CCCCC3)nc3ccccc32)cc1 7.45%, CN(C)c1ccc(/C=c2\[nH]c(=O)/c(=C/c3ccc(N(C)C)cc3)[nH]c2=O)cc1 -0.26%, CCCCOc1ccc(CN2C(=O)C(=O)c3cc(Br)cc(C)c32)cc1OC -12.5%, NC(=O)Nc1ccc(/C=C/c2ccnc3ccccc23)cc1 2.76%, COc1ccc(Nc2cc(C(=O)NCCCN(C)c3ccccc3)c3ccccc3n2)c(OC)c1 1.8%, Cc1ccc(Cn2cnc3c(cnn3C(C)(C)C)c2=O)c(F)c1 -14.4%, CC(C)(C)n1ncc2c(=O)n(Cc3ccc(C(=O)c4ccccc4)cc3)cnc21 6.55%, CN(C)c1ccc(/C=C2\C=Cc3ccccc32)cc1Br -23.9%, CCc1ccc(NC(=O)CN2C(=O)C(c3ccccc3)=NC23CCCCCC3)cc1 -26.4%, CN(C)c1ccc(/C=C/c2c3ccccc3nc3ccccc23)cc1 -17%, COc1ccc(NC(=O)CN2C(=O)C(c3ccccc3)=NC23CCCCCC3)cc1OC -12.5%, CCN1CCN(c2ccc(/C=C/c3ccnc4ccccc34)cc2)CC1 -31.7%, COc1cc2nc(N3CCCN(C)CC3)nc(NC(C)C)c2cc1OC -7.37%, CN(C(=N)N)c1ccc(/C=C2\C=Cc3ccccc32)cc1 -10.5%, CC(=O)Nc1ccc2nc(SCCOc3cc(C)cc(C)c3)sc2c1 11.5%, CC(C)(C)c1ccc(C(=O)C[n+]2cccc3cc(Cl)ccc32)cc1 -3.13%, CC(C)(C(=O)NO)c1ccccc1 -6.25%, O=C(Nc1ccc(N2CCOCC2)cc1)c1ccc(-c2ccccc2[N+](=O)[O-])o1 -16%, O=C(NCCc1ccccc1)c1ccc2c(c1)N(Cc1ccccc1)C(=O)c1ccccc1S2(=O)=O -10.8%, O=C1O/C(=C\c2ccc(O)cc2)C(O)=C1c1ccc(O)cc1 -7.29%, C[N+]1(CC(=O)c2cccs2)CCOCC1 -17.5%, Cc1csc[n+]1CCC1CCCCC1 3.23%, Cc1ccc(-c2nnc(SCC(=O)NCc3ccccc3)nc2-c2ccc(C)cc2)cc1 -14.6%, O=[N+]([O-])c1ccc(/C=C/c2ccc3cccnc3c2)cc1 -2.17%, CN(C)c1cccc2ccccc12 1.97%, O=C(COc1ccccc1C(=O)Nc1ccccc1)Nc1cccc(F)c1 2.36%, CCOC(=O)COc1cc(OCC(=O)OCC)c2c(=O)cc(-c3ccccc3)oc2c1 5.91%, N#Cc1ccc[n+](CC(=O)c2ccc(F)cc2)c1 17%, CCN(CC)/[N+]([O-])=N/OCOC(=O)Cc1c(C)n(C(=O)c2ccc(Cl)cc2)c2ccc(OC)cc12 -21%, Cc1ccc(C=O)cc1Cl -1.08%, COc1cc2nc(Cl)nc(NC3CC3)c2cc1OC -7%, CN1CCN(/[N+]([O-])=N/Oc2ccc([N+](=O)[O-])cc2[N+](=O)[O-])CC1 -16.6%, COc1ccccc1CNC(=O)C(=O)NCC(c1ccco1)S(=O)(=O)c1ccc(F)cc1 (stereo not drawn) 11.7%, CC[n+]1cc(C)ccc1/C=C/c1ccc(N(C)C)cc1 -25%, Cn1c(COc2ccccc2C(C)(C)C)nc2ccccc21 -2.63%

Potency, inactive and 39.8 µM (active):
CC(C)(C)n1ncc2c(=O)n(Cc3ccc(Cl)cc3)cnc21

Potency, active:
COc1cccc(/C=N/Nc2ccc(S(=O)(=O)Nc3ccccc3C(=O)O)cc2[N+](=O)[O-])c1O 79.4 µM, CC(=O)OC1CCC2(C)C(=CCC3C4CC(=O)N(O)C(=O)C4(C)CCC32)C1 (stereo not drawn) 3.16 µM, CNCCCOc1cc2nc(N3CCCN(C)CC3)nc(NC3CCN(C)CC3)c2cc1OC 22.4 µM, c1ccc2cc3c(NCCN4CCOCC4)ccnc3cc2c1 17.8 µM, O=C1C(Cl)=C(Oc2ccccc2)C(=O)c2ccccc21 56.2 µM, Cc1cccc(Oc2c([N+](=O)[O-])c(=O)n(C)c3ccccc23)c1 20 µM, Clc1cccc[n+]1CCCC[n+]1ccccc1Cl 79.4 µM, S=c1[nH]nc(-c2cc(-c3ccccc3)n[nH]2)n1/N=C/c1c2ccccc2cc2ccccc12 39.8 µM, COCCNC(=O)Nc1ccc2nc(-c3ccco3)c(-c3ccco3)nc2c1 11.2 µM, Cc1ccc(-c2nn(-c3ccccc3)cc2/C=C2\SC(=S)N(CCCCCC(=O)O)C2=O)o1 31.6 µM, CCOC(=O)c1c(Cc2ccc(Cl)cc2)c[nH]c1C 89.1 µM, COc1ccc(Cc2nnc(NC(=O)Cc3cccs3)s2)cc1 56.2 µM, Cc1ccc(C(=O)O)cc1-c1ccc(/C=C2\SC(=O)N(CC(=O)Nc3ccc4c(c3)OCO4)C2=O)o1 39.8 µM, COc1c(O)cc2oc(-c3ccc(O)c(O)c3)cc(=O)c2c1O 17.8 µM, CCOc1cccc2c1N[C@@H](c1ccc(C(=O)O)cc1)[C@H]1CC=C[C@@H]21 14.1 µM, C=CCn1c(=S)[nH]c2scc(-c3ccco3)c2c1=O 39.8 µM, COc1ccc2[nH]c3c(C)c4cc[n+](C)cc4c(C)c3c2c1 2.24 µM, O=C1CSC(=S)N1/N=C/c1ccc(O)c([N+](=O)[O-])c1 28.2 µM, Cc1ccc(NC(=O)CN2C(=O)C(c3ccc(F)cc3)=NC23CCCCCC3)c(C)c1 89.1 µM, CCN1/C(=C/c2ccc3ccc(C)cc3[n+]2CC)Sc2ccccc21 50.1 µM
